Source: PubChem BioAssay AID651681 (Broad Institute, 2012)

target: Cyclin-dependent kinase 2 (Homo sapiens) + Cyclin-A2 (Homo sapiens) (UniProt P20248+P24941); test: blockade of human CDK2 kinase activity – biochemical, dry powder, set 3, selectivity assay for Dyrk1A inhibitor project, dose response (AID 651681); settings: CDK2/cyclin A ADP-Glo luminescence, histone H1 peptide; series mostly up to 10 µM; inhibition: at the top concentration
Sequence (P20248 whole entry, looked up, one chain of several): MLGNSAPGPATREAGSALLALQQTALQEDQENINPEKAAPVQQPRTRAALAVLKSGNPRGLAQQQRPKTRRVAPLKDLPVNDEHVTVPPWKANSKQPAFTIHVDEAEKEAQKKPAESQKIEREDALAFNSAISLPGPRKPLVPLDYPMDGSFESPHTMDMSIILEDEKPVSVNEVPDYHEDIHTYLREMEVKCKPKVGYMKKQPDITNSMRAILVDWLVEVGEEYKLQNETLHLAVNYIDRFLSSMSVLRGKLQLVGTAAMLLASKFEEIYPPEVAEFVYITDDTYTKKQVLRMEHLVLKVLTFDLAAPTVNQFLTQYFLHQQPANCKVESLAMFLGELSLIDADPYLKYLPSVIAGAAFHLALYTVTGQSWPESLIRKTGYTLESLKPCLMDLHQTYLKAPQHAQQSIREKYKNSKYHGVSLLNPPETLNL

inhibition, inactive:
COc1ccc(OC)c(C2=Nn3c(nnc3-c3ccccn3)SC2)c1 4.06%
O=C(NCc1ccco1)c1sc2ccccc2c1Cl -15.9%
CN(CC(=O)Nc1nccs1)S(=O)(=O)c1ccc(Cl)cc1 8.85%
COc1ccc(C2=Nn3c(nnc3-c3cccnc3)SC2)cc1 5.52%
